Laboratory results published in the supplement of paper PMC11732987, “Enantioselective OTUD7B fragment discovery through chemoproteomics screening and high-throughput optimisation” (Communications Chemistry, 2025).

What was measured:
Assay in all cases: log2 ratio of Biotin-Ahx-Ub-VS probe labelling (fragment/DMSO); higher = less target engagement (more negative = stronger competition), active = hit call of the paper (q ≤ 0.05, log2 ratio ≤ -1)
Conditions in all cases: compound concentration: 200 uM; treatment time: 3 h
USP19 = target: T1, USP19 (UniProt O94966)
T1 sequence (whole entry): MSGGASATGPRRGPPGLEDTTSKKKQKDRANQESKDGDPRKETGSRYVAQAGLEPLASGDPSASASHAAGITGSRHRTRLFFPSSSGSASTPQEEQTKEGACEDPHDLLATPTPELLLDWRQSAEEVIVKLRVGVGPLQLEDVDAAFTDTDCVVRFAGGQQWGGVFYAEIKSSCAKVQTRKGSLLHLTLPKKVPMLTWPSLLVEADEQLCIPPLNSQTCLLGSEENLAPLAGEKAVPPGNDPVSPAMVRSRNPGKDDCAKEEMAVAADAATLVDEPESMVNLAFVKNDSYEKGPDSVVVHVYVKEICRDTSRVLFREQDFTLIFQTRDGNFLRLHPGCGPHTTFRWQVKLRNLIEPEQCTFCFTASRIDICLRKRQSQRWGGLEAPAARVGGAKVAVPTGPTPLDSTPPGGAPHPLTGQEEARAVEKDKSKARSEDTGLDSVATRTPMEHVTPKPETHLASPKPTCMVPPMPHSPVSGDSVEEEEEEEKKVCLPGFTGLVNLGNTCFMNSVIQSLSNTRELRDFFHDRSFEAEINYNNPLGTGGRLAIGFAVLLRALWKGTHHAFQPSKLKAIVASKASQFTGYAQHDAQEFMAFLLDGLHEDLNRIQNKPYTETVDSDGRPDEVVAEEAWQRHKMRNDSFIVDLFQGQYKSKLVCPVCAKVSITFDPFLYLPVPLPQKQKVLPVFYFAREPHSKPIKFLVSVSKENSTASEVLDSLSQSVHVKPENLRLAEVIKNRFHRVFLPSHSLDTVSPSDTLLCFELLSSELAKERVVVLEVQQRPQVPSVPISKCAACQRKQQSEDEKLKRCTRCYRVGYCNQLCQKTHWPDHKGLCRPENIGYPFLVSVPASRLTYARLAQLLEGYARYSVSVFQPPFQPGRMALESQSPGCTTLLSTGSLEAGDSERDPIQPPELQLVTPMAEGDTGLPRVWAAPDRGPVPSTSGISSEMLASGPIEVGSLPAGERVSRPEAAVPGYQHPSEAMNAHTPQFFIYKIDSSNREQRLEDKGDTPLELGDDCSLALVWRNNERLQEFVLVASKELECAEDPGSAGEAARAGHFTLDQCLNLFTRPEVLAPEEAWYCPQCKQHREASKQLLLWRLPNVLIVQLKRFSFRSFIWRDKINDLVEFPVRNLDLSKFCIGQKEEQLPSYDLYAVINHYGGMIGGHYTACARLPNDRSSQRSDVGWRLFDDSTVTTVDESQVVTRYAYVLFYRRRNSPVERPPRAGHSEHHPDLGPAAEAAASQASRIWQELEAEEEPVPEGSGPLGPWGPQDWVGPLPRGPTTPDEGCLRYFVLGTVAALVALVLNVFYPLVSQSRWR
In short: (§1)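 HEK293T lysate, 495 µg per sample in Tris/CHAPS/IGEPAL buffer with protease inhibitors, was treated in triplicate with fragment at 200 µM or vehicle for 3 h and then with Biotin-Ahx-Ub-VS at 0.5 µM final for 1 h. Labelled DUBs were NeutrAvidin-enriched, digested with LysC and trypsin, and run by diaPASEF LC-MS/MS. Spectronaut label-free quantities were global-median-normalised, and values are average log2 fragment/vehicle ratios by unpaired t-test on proteins with ≥2 unique peptides.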

USP22 = target: T2, USP22 (UniProt Q9UPT9)
T2 sequence (whole entry): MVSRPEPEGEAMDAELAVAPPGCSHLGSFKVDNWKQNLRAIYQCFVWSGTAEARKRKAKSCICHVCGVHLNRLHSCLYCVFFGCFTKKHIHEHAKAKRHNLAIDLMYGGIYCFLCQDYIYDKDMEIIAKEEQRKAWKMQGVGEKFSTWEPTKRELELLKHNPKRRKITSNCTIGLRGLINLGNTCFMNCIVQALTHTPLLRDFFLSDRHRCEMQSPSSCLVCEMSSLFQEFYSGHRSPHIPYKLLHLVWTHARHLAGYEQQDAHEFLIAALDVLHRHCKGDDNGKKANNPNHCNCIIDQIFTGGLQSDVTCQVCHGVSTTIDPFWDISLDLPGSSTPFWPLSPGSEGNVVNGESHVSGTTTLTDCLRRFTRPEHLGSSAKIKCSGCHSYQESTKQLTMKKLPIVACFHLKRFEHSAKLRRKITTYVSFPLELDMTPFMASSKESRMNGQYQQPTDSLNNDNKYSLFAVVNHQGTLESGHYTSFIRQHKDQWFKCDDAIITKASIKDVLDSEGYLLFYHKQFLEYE
In short: as §1

USP24 = USP24 (UniProt Q9UPU5)
Sequence of USP24 (Q9UPU5 whole entry): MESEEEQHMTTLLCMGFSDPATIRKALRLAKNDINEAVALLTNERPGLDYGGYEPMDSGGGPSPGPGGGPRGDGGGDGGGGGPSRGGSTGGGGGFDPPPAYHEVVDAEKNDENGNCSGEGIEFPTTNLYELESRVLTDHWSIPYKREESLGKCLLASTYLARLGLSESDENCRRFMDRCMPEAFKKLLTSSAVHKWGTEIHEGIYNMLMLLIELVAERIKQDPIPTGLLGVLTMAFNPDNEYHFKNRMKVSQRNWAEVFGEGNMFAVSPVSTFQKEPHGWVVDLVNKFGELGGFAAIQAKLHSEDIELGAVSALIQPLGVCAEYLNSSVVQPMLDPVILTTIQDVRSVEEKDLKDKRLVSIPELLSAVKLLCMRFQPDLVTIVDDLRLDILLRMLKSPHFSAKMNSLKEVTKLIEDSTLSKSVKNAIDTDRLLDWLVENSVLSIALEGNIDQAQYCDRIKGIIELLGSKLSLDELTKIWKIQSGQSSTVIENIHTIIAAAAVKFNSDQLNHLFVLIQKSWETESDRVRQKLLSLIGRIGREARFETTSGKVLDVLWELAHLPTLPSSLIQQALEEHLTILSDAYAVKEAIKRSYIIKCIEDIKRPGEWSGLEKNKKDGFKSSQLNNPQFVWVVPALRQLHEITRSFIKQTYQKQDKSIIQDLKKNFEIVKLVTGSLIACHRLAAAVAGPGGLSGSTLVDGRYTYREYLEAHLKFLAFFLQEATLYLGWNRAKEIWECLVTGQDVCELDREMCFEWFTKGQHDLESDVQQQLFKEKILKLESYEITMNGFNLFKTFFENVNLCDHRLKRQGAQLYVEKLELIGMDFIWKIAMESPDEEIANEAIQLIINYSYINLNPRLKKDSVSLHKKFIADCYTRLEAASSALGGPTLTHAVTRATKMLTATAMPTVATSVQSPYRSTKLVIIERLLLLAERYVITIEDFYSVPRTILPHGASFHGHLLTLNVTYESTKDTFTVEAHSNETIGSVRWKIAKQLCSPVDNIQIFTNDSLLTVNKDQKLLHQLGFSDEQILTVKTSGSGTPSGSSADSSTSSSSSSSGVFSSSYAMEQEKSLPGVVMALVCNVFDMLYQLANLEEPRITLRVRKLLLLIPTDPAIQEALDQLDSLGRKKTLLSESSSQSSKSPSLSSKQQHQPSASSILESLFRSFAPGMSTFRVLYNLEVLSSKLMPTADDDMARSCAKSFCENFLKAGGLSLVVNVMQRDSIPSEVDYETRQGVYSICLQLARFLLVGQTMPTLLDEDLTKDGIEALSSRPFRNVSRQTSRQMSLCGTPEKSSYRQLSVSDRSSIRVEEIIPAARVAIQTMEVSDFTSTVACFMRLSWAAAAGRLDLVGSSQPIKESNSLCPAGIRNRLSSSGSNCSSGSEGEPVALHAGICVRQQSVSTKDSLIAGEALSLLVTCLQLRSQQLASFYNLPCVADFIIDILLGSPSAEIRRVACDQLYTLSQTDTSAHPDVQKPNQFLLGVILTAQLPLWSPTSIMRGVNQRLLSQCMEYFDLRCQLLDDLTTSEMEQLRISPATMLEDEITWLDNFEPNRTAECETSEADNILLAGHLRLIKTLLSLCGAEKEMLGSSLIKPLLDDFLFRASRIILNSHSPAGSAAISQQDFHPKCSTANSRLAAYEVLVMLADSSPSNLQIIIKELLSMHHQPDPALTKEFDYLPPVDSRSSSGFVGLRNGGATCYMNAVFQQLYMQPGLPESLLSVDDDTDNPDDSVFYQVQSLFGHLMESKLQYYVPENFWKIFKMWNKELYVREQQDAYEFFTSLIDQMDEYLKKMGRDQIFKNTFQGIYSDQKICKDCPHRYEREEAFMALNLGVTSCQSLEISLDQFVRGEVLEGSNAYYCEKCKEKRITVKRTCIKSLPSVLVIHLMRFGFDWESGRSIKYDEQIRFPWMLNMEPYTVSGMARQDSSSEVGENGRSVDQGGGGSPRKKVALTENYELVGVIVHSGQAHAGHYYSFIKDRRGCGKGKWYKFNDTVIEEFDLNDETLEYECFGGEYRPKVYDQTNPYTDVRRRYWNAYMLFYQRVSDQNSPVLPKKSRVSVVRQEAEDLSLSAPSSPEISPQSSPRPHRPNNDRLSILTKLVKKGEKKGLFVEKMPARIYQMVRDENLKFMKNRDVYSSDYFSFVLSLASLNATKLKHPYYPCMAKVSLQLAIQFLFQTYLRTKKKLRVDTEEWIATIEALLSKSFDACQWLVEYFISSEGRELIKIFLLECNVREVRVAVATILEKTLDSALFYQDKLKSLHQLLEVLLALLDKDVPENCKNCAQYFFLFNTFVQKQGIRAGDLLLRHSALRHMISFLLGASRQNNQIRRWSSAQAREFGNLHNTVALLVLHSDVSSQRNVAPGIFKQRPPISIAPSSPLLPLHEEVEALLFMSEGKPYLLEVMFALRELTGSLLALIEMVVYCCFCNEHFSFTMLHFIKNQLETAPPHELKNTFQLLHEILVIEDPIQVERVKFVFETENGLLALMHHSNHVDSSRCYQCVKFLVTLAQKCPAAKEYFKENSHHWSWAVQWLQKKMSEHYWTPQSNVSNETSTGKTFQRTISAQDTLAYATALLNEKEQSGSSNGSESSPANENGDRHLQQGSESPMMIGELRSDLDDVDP
In short: as §1

USP25 = target: T3, USP25 (UniProt Q9UHP3)
T3 sequence (whole entry): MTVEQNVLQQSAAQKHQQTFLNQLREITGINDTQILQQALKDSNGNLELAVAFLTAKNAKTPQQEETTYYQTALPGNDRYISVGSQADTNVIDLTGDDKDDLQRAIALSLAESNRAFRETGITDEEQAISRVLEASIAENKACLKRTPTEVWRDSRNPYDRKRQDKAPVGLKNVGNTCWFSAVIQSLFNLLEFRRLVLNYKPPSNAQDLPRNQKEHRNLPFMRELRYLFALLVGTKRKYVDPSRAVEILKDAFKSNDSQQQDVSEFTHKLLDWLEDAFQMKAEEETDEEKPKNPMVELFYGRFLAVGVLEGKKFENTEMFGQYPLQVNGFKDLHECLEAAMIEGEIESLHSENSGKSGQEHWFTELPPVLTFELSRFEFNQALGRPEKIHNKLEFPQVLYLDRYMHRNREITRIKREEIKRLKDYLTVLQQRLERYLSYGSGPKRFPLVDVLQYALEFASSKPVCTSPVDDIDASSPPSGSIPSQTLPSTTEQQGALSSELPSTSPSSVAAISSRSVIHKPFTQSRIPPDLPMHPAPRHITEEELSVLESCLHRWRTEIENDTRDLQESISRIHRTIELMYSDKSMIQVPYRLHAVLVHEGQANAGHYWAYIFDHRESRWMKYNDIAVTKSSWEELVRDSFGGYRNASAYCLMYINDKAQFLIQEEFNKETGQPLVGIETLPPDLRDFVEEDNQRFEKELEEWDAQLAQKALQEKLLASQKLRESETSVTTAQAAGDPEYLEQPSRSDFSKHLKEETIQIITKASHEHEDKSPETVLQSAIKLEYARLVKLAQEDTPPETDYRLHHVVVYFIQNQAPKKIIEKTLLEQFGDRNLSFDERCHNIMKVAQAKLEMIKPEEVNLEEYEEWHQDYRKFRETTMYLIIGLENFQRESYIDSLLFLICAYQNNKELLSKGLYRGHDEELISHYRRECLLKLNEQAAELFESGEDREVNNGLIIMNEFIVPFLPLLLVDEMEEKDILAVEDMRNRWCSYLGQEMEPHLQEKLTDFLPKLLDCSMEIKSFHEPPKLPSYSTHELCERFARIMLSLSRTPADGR
In short: as §1

USP28 = target: T4, USP28 (UniProt Q96RU2)
T4 sequence (whole entry): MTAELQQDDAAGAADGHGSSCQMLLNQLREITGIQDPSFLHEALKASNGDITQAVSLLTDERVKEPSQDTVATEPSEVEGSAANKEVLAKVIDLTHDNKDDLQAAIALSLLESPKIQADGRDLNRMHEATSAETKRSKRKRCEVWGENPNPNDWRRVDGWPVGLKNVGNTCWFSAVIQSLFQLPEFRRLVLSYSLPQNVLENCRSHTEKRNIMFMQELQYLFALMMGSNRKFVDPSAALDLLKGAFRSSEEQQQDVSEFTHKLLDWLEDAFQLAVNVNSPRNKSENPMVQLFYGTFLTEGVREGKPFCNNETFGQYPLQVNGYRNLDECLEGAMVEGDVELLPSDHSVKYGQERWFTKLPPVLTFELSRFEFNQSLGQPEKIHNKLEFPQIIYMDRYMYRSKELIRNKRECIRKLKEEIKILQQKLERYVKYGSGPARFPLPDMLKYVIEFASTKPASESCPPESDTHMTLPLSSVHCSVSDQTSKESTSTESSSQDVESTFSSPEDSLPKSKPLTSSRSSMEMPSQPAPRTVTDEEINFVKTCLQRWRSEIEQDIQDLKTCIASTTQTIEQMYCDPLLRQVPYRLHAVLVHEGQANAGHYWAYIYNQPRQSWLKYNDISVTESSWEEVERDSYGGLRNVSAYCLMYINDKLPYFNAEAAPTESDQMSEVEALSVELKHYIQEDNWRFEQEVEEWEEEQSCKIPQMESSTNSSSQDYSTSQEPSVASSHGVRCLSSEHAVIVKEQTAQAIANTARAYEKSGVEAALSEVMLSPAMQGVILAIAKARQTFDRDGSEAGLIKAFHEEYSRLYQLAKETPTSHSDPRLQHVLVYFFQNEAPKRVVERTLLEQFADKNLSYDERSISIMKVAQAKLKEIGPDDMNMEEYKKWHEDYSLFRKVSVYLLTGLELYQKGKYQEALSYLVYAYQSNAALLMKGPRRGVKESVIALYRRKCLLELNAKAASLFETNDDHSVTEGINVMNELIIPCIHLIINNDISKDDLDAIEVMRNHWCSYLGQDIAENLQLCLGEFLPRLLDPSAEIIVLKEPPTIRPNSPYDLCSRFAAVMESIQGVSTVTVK
In short: as §1

Measured: log2 ratio of Biotin-Ahx-Ub-VS probe labelling

O=C(CCl)NCCC1COCCO1 (stereo not given)
inactive: USP19 -0.207 | USP22 0.193 | USP24 -0.21 | USP25 -0.158 | USP28 -0.225
